# Hits are enriched below; roughly 3.7% of the tested compounds scored in any of these assays.
# Anthrax LF prot = blocks Bacillus anthracis lethal factor protease; 360,000 compounds, 0.12% hits; P15917; inhibition, % at 10 µM; multiplex microsphere protease cleavage assay, LF; further: plate controls were buffer without enzyme for full effect and enzyme alone for no effect
# Bead autofluor = compound fluorescence in toxin protease inhibitor counterscreen; 360,000 compounds, 3.1% hits; AID 624483; fluorescence intensity (test concentration not listed); compound autofluorescence counterscreen, microsphere flow cytometry; active compounds read high; in the data active means fluorescence intensity above about 16000; inconclusive means no clear call, values can overlap the other calls
# MazF activator = activators of E. coli MazEF toxin-antitoxin RNase; activation, % at 20 µM; FAM/BHQ RNA-DNA oligo cleavage fluorescence, 5 h; 350,000 compounds, 0.32% hits; in the data active means activation above about 50%
# BoNT-A LC inh2 = BoNT A light chain protease inhibition | multiplex microsphere protease substrate cleavage, flow cytometry | inhibition, % at 10 µM | 360,000 compounds, 0.17% hits; further: plate controls were buffer without enzyme for full effect and enzyme alone for no effect
# BoNT F protease = blocks Botulinum neurotoxin F light chain protease. AID 588497. inhibition, % at 10 µM. Multiplex microsphere protease cleavage assay, flow cytometry. 360,000 compounds, 0.22% hits; in the data active means inhibition above about 35%, passing the limit was not always enough; inconclusive means no clear call, values can overlap the other calls; further: plate controls were buffer without enzyme for full effect and enzyme alone for no effect
# Starred values were filed as active, the others as inactive; ? = inconclusive; · = not tested or not shown. Unless noted, no stated cut-off is given here; in the data, active means inhibition above about 30%; inconclusive means no clear call, values can overlap the other calls; inactive means below that.
SMILES,Anthrax LF prot,Bead autofluor,MazF activator,BoNT-A LC inh2,BoNT F protease
CN1C(=CC=C2C=C(I)C(=O)C(I)=C2)C(C)(C)c2ccccc21,55.1*,3157,-671.7,101.0*,19.3
CC(C)COc1ccc(-c2nnc(-c3ccco3)o2)cc1,-2.1,17184*,-1.1,-2.7,-6.3
CCOc1ccccc1C(=O)NCC(=O)NCCSc1ccc(Br)cc1,-1.7,4658,-3.8,1.4,4.7
Cc1ccc(OCc2ccc(C(=O)Nc3nccs3)o2)cc1,·,·,6.0,·,·
Cc1cccc(C)c1NC(=O)COC(=O)/C=C/c1ccc(S(=O)(=O)N2CCOCC2)cc1,-0.7,3568,-5.9,-0.3,1.6
COc1ccc2ccccc2c1/C=N/NC(=O)c1cccc(Br)c1,-2.4,2465,2.2,-0.3,0.0
Cc1ccc(O)c(C(=O)c2cnc3c(c2)CN(C)C(=O)N3)c1,-3.5,21945*,1.8,3.0,6.0
COc1ccc(/C=C(/NC(=O)c2ccccc2)C(=O)NCCCn2ccnc2)cc1OC,1.1,4759,13.2,2.8,4.6
Cc1ccc2nc(C(C)(C)C)c(Cc3cccc(Cl)c3)n2c1,3.7,6585,·,0.6,-7.3
CSc1nc(N)nc2c1ncn2CC(=O)N[C@H](CO)Cc1c[nH]c2ccccc12,-5.8,3567,9.1,-0.5,-1.2
CN(Cc1ccccc1NCC(=O)Nc1ccccc1C#N)C1CCCCC1,-4.4,3270,5.4,0.3,1.5
Cc1ccc(S(=O)(=O)N2CC3(C)CN(S(=O)(=O)c4ccc(C)cc4)CC(C)(C2)C3=O)cc1,-2.8,22149*,-9.6,2.8,2.8
COc1ccc(N2C(=O)CC(N3CCC(c4nc5ccccc5[nH]4)CC3)C2=O)cc1 (stereo unspecified),-1.6,22767*,6.8,?,-2.8
CCN1/C(=C2\OC(=S)N(C)C2=O)C=Cc2ccccc21,-3.8,4793,655.7*,-3.2,-15.2
Cn1nnnc1SCc1c(F)cccc1F,-8.0,21178*,-4.6,3.2,5.7
C(=N\NC1=Nc2cccc3cccc1c23)/c1ccccc1,3.5,2655,509.2*,13.0,-7.0
CCOC(=O)c1ccc(NC(=O)CC2C(=O)N(c3ccccc3)C(=O)N2CCCOC)cc1 (stereo unspecified),-4.4,19974*,3.9,0.0,-0.9
COc1cc2c(cc1OC)C(c1ccc(-c3ccc(Cl)cc3Cl)o1)=NCC2,7.3,?,-8.1,?,-5.5
CNc1ccc(Br)cc(C(=O)/C=C/c2ccc3c(c2)OCO3)c1=O,20.6,3091,-1.6,13.9,2.3
Cc1ccc(NC(=O)c2csc(-c3ccccc3)c2C)cc1,2.0,23926*,-1.8,-0.3,0.2
CC(NC(=O)CCC(=O)N1CCCCCC1)c1ccccc1 (stereo unspecified),-1.8,4180,5.5,1.1,36.0*
COc1ccc(S(=O)(=O)N(C)c2ccc(C(=O)NCc3ccccn3)cc2)cc1OC,-3.4,6648,0.1,-0.8,-3.2
CCOCCCNS(=O)(=O)c1ccccc1,-4.8,20142*,-139.9,5.4,5.9
COC(=O)c1cc(OC)c(OC)cc1NC(=S)N1CCCC(CO)C1 (stereo unspecified),4.2,22143*,-10.5,1.0,1.0
Cc1ccc(NC(=S)NNC(=O)c2ccco2)cc1,0.0,21506*,1.4,2.2,2.3
SMILES,Anthrax LF prot,Bead autofluor,MazF activator,BoNT-A LC inh2,BoNT F protease
c1csc(-c2nnc3ccccn23)c1,-3.7,18537*,3.5,?,9.4
COc1ccc(-c2cc(-c3ccc(OC)cc3)nc(-c3ccc4c(c3)NC(=O)CO4)c2)cc1,-3.8,23016*,-32.3,-2.2,-3.4
Cn1nc(C2CC2)cc1NC(=O)C1(C)CCN1C(=O)c1ccccc1CCc1ccccc1 (stereo unspecified),-0.7,2985,·,-0.2,3.4
COCCNC(=O)c1c[nH]c2ccc(S(=O)(=O)N3CCOCC3)cc2c1=O,-2.8,5515,7.9,0.7,0.7
O=C(c1ccc(N2C(=O)c3ccccc3C2=O)cc1)N1CCN(S(=O)(=O)c2ccccc2F)CC1,-2.0,3938,7.9,-0.2,-2.2
CC(=O)NCCOC(=O)Nc1ccncc1,-16.2,20618*,3.0,6.0,9.1
Cc1c(C(=O)O)oc2ccc(S(=O)(=O)NCc3ccc(F)cc3)cc12,-2.3,24054*,-3.5,-1.6,-5.6
O=C(C(Cl)Cl)N1c2ccccc2OCC1c1ccccc1 (stereo unspecified),-1.3,22852*,-5.5,?,-2.7
O=C(NCc1ccco1)c1cc(-c2cccc(Cl)c2)on1,-11.5,21505*,-8.7,2.6,3.0
Cc1ccc(NC(=O)c2ccc(OCC3CCCO3)cc2)cc1Cl (stereo unspecified),-3.3,3691,9.2,-0.3,-3.4
Cc1cc(=O)[nH]c(SCC(=O)Nc2ccccc2C#N)c1C#N,-1.3,21510*,-6.2,3.0,5.9
CCOC(=O)/C(=C/c1ccc(OC(=O)c2ccccc2)cc1)C(C)=O,-1.9,2344,-2.8,0.4,5.1
O=C1Cn2nnc(-c3ccccc3)c2C2c3ccccc3CCN12 (stereo unspecified),-2.5,4227,·,0.4,-6.2
Cc1noc(C)c1COC(=O)CCOc1ccccc1,-1.3,17725*,-5.2,-2.5,-3.6
O=C(NCCOCC(F)(F)C(F)F)c1cc(F)c(F)cc1Cl,-2.6,20634*,2.5,-2.0,-0.4
CC(C)CC(=O)NC(=S)Nc1cccc(NC(=O)c2ccccc2)c1,0.4,2692,3.2,-0.4,-2.2
COc1ccc(CCn2c(=N)c(S(=O)(=O)c3ccccc3)cc3c(=O)n4ccccc4nc32)cc1,2.0,5759,-0.4,3.2,6.2
O=C(COc1ccc(S(=O)(=O)N2CCCCC2)cc1)NCc1cccnc1,-1.5,22072*,2.5,2.4,4.2
Cc1ccccc1N(CC(=O)N1CCN(Cc2ccccc2)CC1)S(C)(=O)=O,5.6,3474,4.1,-0.2,0.7
COCCn1c(C(C)C)nc2sc3ccccc3c(=O)c2c1=O,-8.2,19469*,-6.2,?,5.7
CCOC(=O)C1=CC[C@@H](c2ccccc2)N(S(=O)(=O)c2ccc(C)cc2)[C@H]1/C=C/c1ccccc1,5.1,5599,·,-1.2,-7.9
O=C1C2C3C=CC(C3=C(c3ccccc3)c3ccccc3)C2C(=O)N1CCO (stereo unspecified),-1.3,16812*,3.1,-0.8,-0.4
Clc1ccc(Sc2ccc(/C=N/n3cnnc3)o2)cc1,-0.6,2154,-0.1,-0.7,-12.5
COc1ccc(S(=O)(=O)CCC(=O)NCCc2ccc(C)cc2)cc1,-3.8,16185*,1.1,-0.1,0.9
COc1cc(N2CCCC2)c(OC)cc1/C=C(/C#N)c1ccc(Br)cc1,-1.3,20296*,-4.4,0.8,-1.5
SMILES,Anthrax LF prot,Bead autofluor,MazF activator,BoNT-A LC inh2,BoNT F protease
CCN(CC)CCCNc1nc2ccccc2c2[nH]c3ccc(OC)cc3c12,-7.5,4692,18.6,-1.1,-58.0
Cc1ccc(S(=O)(=O)N2CCCC2)cc1C(=O)NCc1ccccn1,3.0,3959,-2.1,3.9,5.3
CN(C(=O)COC(=O)c1ccc(S(=O)(=O)N2CCCCCC2)cc1)c1ccccc1,-4.0,3528,1.3,0.4,0.7
CN1CCN(S(=O)(=O)c2ccc(C(=O)NC3CCCCC3)cc2)CC1,3.2,3830,3.4,0.3,8.9
CCC(C)(C)n1nnnc1C(c1cc2ccc(OC)cc2[nH]c1=O)N1CCN(C2CCCCC2)CC1 (stereo unspecified),2.6,21897*,-5.7,?,-4.6
CCCCCCCCNCCS(=O)(=O)NCc1ccc(OC)cc1,-1.5,3615,3.3,-0.3,-14.1
CC(C)C[C@@H]1CN(CCCC[C@H]2CNC(=O)C(=O)N2CCC2CCCCC2)C(=O)C(=O)N1CCc1ccc(O)cc1,-8.3,5626,·,-0.8,12.3
